Experimental data: ChEMBL document CHEMBL3988442, “University of Dundee, Small-Polar-MMV Screening Library” (2021)
In all, about 66,000 compounds went through this assay and about 960 (1.5%) showed an effect of 50% or more. Shown is part of a subset that was picked to be rich in strong results.

Tested on: Trypanosoma brucei
Experiment: Trypanosoma brucei 72 hour study
Format: functional, organism-based
Parameters: scale not given: in the data most compounds retested in dose-response had high values

Cc1nc(C)n(CC2CN(CC(=O)Nc3ccncc3)CCO2)n1 (centres undefined)
Percent Effect (30 µM, 30.03 µM): -4.979%

CCCN1CCC(Nc2cc(-c3ccccc3)ccc2OC)CC1
Percent Effect (30.3 µM, […]): 57.37%

CN(C(=O)c1ncn2c1CN(C)S(=O)(=O)c1ccccc1-2)C1CC1.O=C(O)C(F)(F)F
Percent Effect (30 µM, 30.03 µM): -19.09%

CN(C)C(=O)c1cc2c(nc1NCC1CC1)CCNCC2
Percent Effect (30.3 µM, […]): -109.7%

Nc1ncc(-c2ccc(F)cc2)c(C2CCCNC2)n1 (centres undefined)
Percent Effect (30.3 µM, […]): 1.475%

CCCc1cc(C(=O)N2CC(c3ccncc3)C2)ccn1
Percent Effect (30.3 µM, […]): -10.84%

COCC(=O)NC[C@]12COC[C@H]1CN(Cc1ccc3c(c1)OCO3)C2.O=C(O)C(F)(F)F
Percent Effect (30.3 µM, […]): 5.113%

CC(C)Oc1ncc(C(=O)N2CCC(CC(N)=O)CC2)cc1Cl
Percent Effect (30.3 µM, […]): -51.28%

COc1ccc2c(c1)CN(c1cc(N3CCCC3CO)ncn1)CC2 (centres undefined)
Percent Effect (30.3 µM, […]): 27.38%

Cc1ccc(N2CCc3c(CN(C)Cc4ccco4)cncc3C2)nn1.Cl.Cl
Percent Effect (30.3 µM, […]): -4.486%

CN(C)C(=O)CN1CCC(c2c(C(N)=O)sc3ncccc23)C1 (centres undefined)
Percent Effect (30.3 µM, […]): -20.96%

O=C(CC1CC1)N1CCC2(CC1)CN(c1ncc(F)cn1)CCO2
Percent Effect (30.3 µM, […]): -27.29%

Cc1ccsc1C(=O)NCc1ccnc(C2CCCOC2)n1 (centres undefined)
Percent Effect (30.3 µM, […]): 54.51%

CSCC[C@@H](CO)Nc1ccc(-c2nc(-c3ccccc3F)no2)cn1
Percent Effect (30.3 µM, […]): -25.91%

Cl.c1cc(NCc2ccncc2)nc(C2CCCNC2)c1 (centres undefined)
Percent Effect (30.3 µM, […]): -1.5%

COc1ccccc1CC1CCN(C(=O)CCN2CCOC2=O)CC1
Percent Effect (30.3 µM, […]): 4.544%

COc1ccc(-c2cc(C3CCNCC3)nc(C)n2)cc1.Cl
Percent Effect (30.3 µM, […]): 0.4357%

COCCNCc1cc2c(C)cc(C)cc2n2c(=O)n(C)nc12
Percent Effect (30.3 µM, […]): 39.03%

COc1ccc(C[C@H]2CN(C(=O)CN(C)C)CC[C@H]2OC)cc1.O=C(O)C(F)(F)F
Percent Effect (30.3 µM, […]): 4.427%

CN(C)C(=O)c1cccc(NC(=O)N(CCO)Cc2ccsc2)c1
Percent Effect (30 µM, 30.03 µM): -3.434%

CC(C)c1cc(=O)[nH]c(C(C)(C)N)n1.Cl
Percent Effect (30 µM, 30.03 µM): -29.56%

CNC(=O)NCC(CO)Cc1cccc(OC(F)(F)F)c1 (centres undefined)
Percent Effect (30 µM, 30.03 µM): -27.06%

NCC(CO)Cc1cccc(OC(F)(F)F)c1 (centres undefined)
Percent Effect (30 µM, 30.03 µM): 97.23%

NCC(CO)Cc1ccc(OC(F)(F)F)cc1 (centres undefined)
Percent Effect (30 µM, 30.03 µM): -40.47%

CN1CCN(C(=O)c2n[nH]c3c2CN(C2CCOCC2)CC3)CC1.O=C(O)C(F)(F)F.O=C(O)C(F)(F)F.O=C(O)C(F)(F)F
Percent Effect (30.3 µM, […]): -12.86%

Cc1cnn(C2CCCN(C(=O)c3cc4nc(C)ccc4o3)C2)c1 (centres undefined)
Percent Effect (30.3 µM, […]): 0.9394%

CCN1CC2(CC1=O)CN(Cc1ccc(C)o1)CCN(C(=O)C(C)C)C2.O=C(O)C(F)(F)F (centres undefined)
Percent Effect (30 µM, 30.03 µM): -2.917%

COCCN1CCN(Cc2c(C3CCNCC3)[nH]c3ncccc23)CC1.Cl
Percent Effect (30.3 µM, […]): 1.283%

Cc1noc(C)c1C(=O)NCc1ccc(N2CCC(C)CC2)nc1
Percent Effect (10 µM): -31.9%
Percent Effect (30.3 µM, […]): 4.367%

COc1ccc(CC(=O)N2CCC[C@@H](N)[C@@H]2c2ccccc2F)cc1.Cl
Percent Effect (30.3 µM, […]): 4.872%

COc1cccc(CCC(=O)N2CCC[C@@H](N)[C@@H]2c2ccccc2F)c1.Cl
Percent Effect (30.3 µM, […]): 35.53%

N[C@@H]1CCCN(C(=O)Cc2c[nH]c3ccccc23)[C@H]1c1ccccc1F
Percent Effect (30.3 µM, […]): 82.48%

Cc1cc(C(=O)N2CCC3(CC2)C(=O)N(C)CCN3CC2CC2)c(C)o1.O=C(O)C(F)(F)F
Percent Effect (30.3 µM, […]): 5.817%

COCCN1C(=O)[C@]2(CC[C@@H]3CN(Cc4ccccc4F)C[C@@H]32)N=C1C.O=C(O)C(F)(F)F
Percent Effect (30.3 µM, […]): -70.3%

COCc1nn(C(C)C)c2c1CCN(Cc1ccccn1)C2.O=C(O)C(F)(F)F.O=C(O)C(F)(F)F
Percent Effect (30 µM, 30.03 µM): -4.66%

CCS(=O)(=O)N1CCC2(CN(c3ccsc3)C(=O)CN2C)C1.O=C(O)C(F)(F)F (centres undefined)
Percent Effect (30 µM, 30.03 µM): -22.46%

Cc1csc(Nc2cc(C3CN(C(C)C)C3)nc(C)n2)n1
Percent Effect (30.3 µM, […]): 84.55%

Cc1csc(Nc2cc(C3CCCCN3C)nc(C)n2)n1 (centres undefined)
Percent Effect (30 µM, 30.03 µM): 67.05%

Cc1nc(Nc2nnc(C)s2)cc(C2CCCN2C)n1 (centres undefined)
Percent Effect (30 µM, 30.03 µM): -13.78%

CNCC(=O)N1CC(c2cc(Nc3nc(C)cs3)nc(C)n2)C1.Cl
Percent Effect (30.3 µM, […]): 20.55%

Cc1nc(Nc2nncs2)cc(C2CCCN2C)n1 (centres undefined)
Percent Effect (30.3 µM, […]): -36.12%

Cc1nc(Nc2nccs2)cc(C2CN(C(C)C)C2)n1
Percent Effect (30.3 µM, […]): 5.847%

Cc1cccc(CN2C[C@@H]3COC[C@]3(CNC(=O)c3cccn3C)C2)n1.O=C(O)C(F)(F)F.O=C(O)C(F)(F)F
Percent Effect (30 µM, 30.03 µM): 12.67%

O=C(O)C(F)(F)F.O=C(O)C(F)(F)F.c1cncc(OCc2noc3c2CN(Cc2cccs2)CC3)c1
Percent Effect (30 µM, 30.03 µM): -9.325%

Cc1ccc(CN2CC[C@H]3[C@@H]2CCC(=O)N3CCN2CCCC2)s1.O=C(O)C(F)(F)F.O=C(O)C(F)(F)F
Percent Effect (30 µM, 30.03 µM): 11.06%

O=C(O)C(F)(F)F.O=C(c1cnc2ccccc2c1)N1CCC2(CCN2c2ncccn2)C1 (centres undefined)
Percent Effect (30 µM, 30.03 µM): -41.44%

CN1CCCC(c2cncc(-c3cccc(C(F)(F)F)c3)n2)C1 (centres undefined)
Percent Effect (30.3 µM, […]): 45.17%

CN1CCCC(c2cccc(-c3cccc(C(F)(F)F)c3)n2)C1 (centres undefined)
Percent Effect (30.3 µM, […]): 71.49%

CN1CCCC(c2cccc(-c3cccc(F)c3)n2)C1 (centres undefined)
Percent Effect (30.3 µM, […]): 6.457%

CN(C)C(=O)Cn1c2c(ccc1=O)CCN(Cc1cnn(C)c1)CC2.O=C(O)C(F)(F)F
Percent Effect (30.3 µM, […]): -19.86%

O=C(NCc1ccco1)[C@H]1CC[C@@H]2[C@@H](CCN2c2ncc(F)cn2)O1.O=C(O)C(F)(F)F
Percent Effect (30 µM, 30.03 µM): -7.643%

Cc1ccc(N(C)S(=O)(=O)c2cc(C(=O)O)cs2)cc1
Percent Effect (30.3 µM, […]): -13.08%

Cl.NC(=O)C(c1ccc(F)cc1)N1CCN(CCO)CC1 (centres undefined)
Percent Effect (30 µM, 30.03 µM): -19.82%

FC(F)(F)c1ccc(-c2cc(NC3CCNCC3)nc3[nH]ccc23)nc1
Percent Effect (30.3 µM, […]): -0.8147%

Nc1ccnc(-c2cc(NC3CCNCC3)nc3[nH]ccc23)c1
Percent Effect (30.3 µM, […]): 98.23%

COc1nccnc1-c1cc(NC2CCNCC2)nc2[nH]ccc12
Percent Effect (30 µM, 30.03 µM): -21.13%

CN(C)CCN1CCC2(CCN(C(=O)c3ccc(F)cc3)CC2)C1=O.O=C(O)C(F)(F)F
Percent Effect (30.3 µM, […]): -18.87%

CS(=O)(=O)NCc1cnc2n1CCN(Cc1ccoc1)CC2.O=C(O)C(F)(F)F
Percent Effect (30 µM, 30.03 µM): -17.96%

CC(C)(C)c1ncc(CNCC2CCCn3ccnc32)s1 (centres undefined)
Percent Effect (30.3 µM, […]): 9.708%

Cn1cccc1CNCc1nnc2n1CCCC2C(F)(F)F (centres undefined)
Percent Effect (30.3 µM, […]): -4.039%

Cc1ccc(CNCC2CCCn3ccnc32)s1 (centres undefined)
Percent Effect (30.3 µM, […]): 6.823%

Cc1nc(C)c(CNCC2CCCn3ccnc32)s1 (centres undefined)
Percent Effect (30.3 µM, […]): -1.913%

Cn1cccc1CNCC1CCCn2cc(C(C)(C)C)nc21 (centres undefined)
Percent Effect (30.3 µM, […]): 99.88%

Cc1cn2c(n1)C(CNCc1cnn3ccccc13)CCC2 (centres undefined)
Percent Effect (30.3 µM, […]): -7.399%

CC(C)(C)c1cn2c(n1)C(CNCc1cnn3ccccc13)CCC2 (centres undefined)
Percent Effect (30.3 µM, […]): 100%

CC(C)(C)c1cn2c(n1)C(CNCc1ccccn1)CCC2 (centres undefined)
Percent Effect (30.3 µM, […]): 52.9%

Cc1cn2c(n1)C(CNCc1cccc3c1OCO3)CCC2 (centres undefined)
Percent Effect (30.3 µM, […]): 8.746%

O=C(O)C(F)(F)F.O=C(c1cccc(Cl)c1)N1CC[C@H]2[C@H]1CCN2CC1CCOCC1
Percent Effect (30 µM, 30.03 µM): 13.39%

Cc1noc(C)c1CN1CCC2(CCN(Cc3cccc(F)c3)CC2)C1.O=C(O)C(F)(F)F.O=C(O)C(F)(F)F
Percent Effect (30.3 µM, […]): -58.32%

Cc1ccc(CN(CCCn2ccnc2)Cc2cnn(C)c2)s1.O=C(O)CC(O)(CC(=O)O)C(=O)O
Percent Effect (30.3 µM, […]): -61.1%

CNc1ncc2c(n1)CN(C1CC(C)(C)NC(C)(C)C1)C2=O
Percent Effect (30.3 µM, […]): 8.017%

CCCc1nc(NCCCO)c2c(n1)c(C)nn2CC
Percent Effect (30 µM, 30.03 µM): 38.76%

Cc1nn(C)c2c(=O)n(C(C)C)c(NCCc3ccccc3)nc12
Percent Effect (30.3 µM, […]): 4.366%

CCn1nc(C)c2nc(C(C)C)nc(NCCc3ccc(O)cc3)c21
Percent Effect (30.3 µM, […]): 39.22%

CCn1nc(C)c2nc(C)nc(NCCc3ccc(C)cc3)c21
Percent Effect (30.3 µM, […]): 100.2%

CCCc1nc(NCCc2ccccc2)c2c(n1)c(C)nn2CC
Percent Effect (30.3 µM, […]): 99.68%

CCn1nc(C)c2nc(C)nc(NC3CCCC3)c21
Percent Effect (30 µM, 30.03 µM): -3.661%

CCn1c(NCc2ccccc2)nc2c(C)nn(C)c2c1=O
Percent Effect (30.3 µM, […]): -7.911%

CCCc1nc(NCCCn2cccn2)c2c(n1)c(C)nn2CC
Percent Effect (30.3 µM, […]): 10.65%

CCn1nc(C)c2nc(C)nc(NCCc3ccccc3)c21
Percent Effect (30.3 µM, […]): 92.15%

CCc1nc(NCCCn2cccn2)c2c(n1)c(C)nn2CC
Percent Effect (30.3 µM, […]): -16.86%

CCCn1c(NCCc2ccccc2)nc2c(C)nn(C)c2c1=O
Percent Effect (30.3 µM, […]): 99.9%

CCn1nc(C)c2nc(C)nc(NCCCn3cccn3)c21
Percent Effect (30.3 µM, […]): -1.841%

COc1cccc(CN2C[C@@H]3CC[C@@](O)(c4ccccn4)[C@@H]3C2)c1OC.O=C(O)CC(O)(CC(=O)O)C(=O)O
Percent Effect (30.3 µM, […]): -12.48%

CC(=O)N1[C@H](CN(C)C)C[C@@H]2CN(C(=O)Cc3cccs3)CC[C@@H]21.O=C(O)C(F)(F)F
Percent Effect (30.3 µM, […]): -71.88%

Cn1cccc1C(=O)N[C@H]1CN(Cc2ccoc2)[C@@H]2CCCO[C@H]12.O=C(O)C(F)(F)F
Percent Effect (30.3 µM, […]): -1.992%

Cc1cccc(CN2CCc3ncnc(NC4CCC4)c3CC2)n1.O=C(O)C(F)(F)F.O=C(O)C(F)(F)F
Percent Effect (30 µM, 30.03 µM): -15.74%

Cc1cc(C(=O)N2CC[C@H]3C[C@H](c4ccncn4)O[C@@H]3C2)no1
Percent Effect (30 µM, 30.03 µM): -17.17%
